{"source": "PubChem BioAssay (NCI)", "test_system": "HL-60(TB) leukemia", "test": "NCI-60 one-dose screen, 48 h (100 = growth as untreated, 0 = no growth, -100 = all killed)", "settings": "10 µM unless noted", "note": "Values joined by “and” are separate entries in the source; they are usually repeats but may differ in a detail not shown here. Equal entries are not always repeated. This is part of a sample that, as a whole, favours compounds with a hit. Of some 83,000 tested, about 20% had one in any assay.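 Treatment: one concentration, 48 hours, 96-well format. Scoring: percent growth, with anything below 10 considered active.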 Active and inactive are the calls of the source.", "data": [{"smiles": "O=C(Nc1ccc(-c2nc(N3CCOCC3)c3cccn3n2)cc1)Nc1cccnc1", "values": [{"measurement": "growth", "value": "12% (inactive)"}]}, {"smiles": "CN1CCN(C(=O)[C@]23CCC(C)(C)C[C@@H]2C2=CC[C@@H]4[C@@]5(C)Cc6c([nH]c7ccccc67)C(C)(C)[C@@H]5CC[C@@]4(C)[C@]2(C)CC3)CC1", "values": [{"measurement": "growth", "value": "76.7% (inactive)"}]}, {"smiles": "Nc1c(C(=O)Nc2ccncc2)sc2nc3c(cc12)C(O)CCC3", "note": "(stereo not given)", "values": [{"measurement": "growth", "value": "95.4% (inactive)"}]}, {"smiles": "CN(C)CCn1c(=O)c2c3cc4c(cc3n(CCN(C)C)c2c2ccc(Cl)cc21)OCO4", "values": [{"measurement": "growth", "value": "19.5% (inactive)"}]}, {"smiles": "CC(=O)Nc1ccc(S(=O)(=O)N2C(=O)CCC2C(=O)Nc2ccccc2)cc1", "note": "(stereo not given)", "values": [{"measurement": "growth", "value": "25.1% (inactive)"}]}, {"smiles": "N#CCNC(=O)c1ccc(-c2ccnc(Nc3ccc(N4CCOCC4)cc3)n2)cc1", "values": [{"measurement": "growth", "value": "-25.3% (active)"}]}, {"smiles": "CCN(CC)CCNC(=O)c1cn2ncnc(Oc3ccc(NC(=O)Nc4ccc(Cl)c(C(F)(F)F)c4)cc3)c2c1C", "values": [{"measurement": "growth", "value": "-40.8% (active)"}]}, {"smiles": "CCCC1=NNC(=O)C1", "values": [{"measurement": "growth", "value": "95.6% (inactive)"}]}, {"smiles": "O=C1NC(=O)N(Cc2ccccc2)CC1Br", "note": "(stereo not given)", "values": [{"measurement": "growth", "value": "56.4% (inactive)"}]}, {"smiles": "CCCCCCCCN=C(NCCCCCCCC)SCc1cccc2ccccc12", "values": [{"measurement": "growth", "value": "-43.4% (active)"}]}, {"smiles": "O=C1CCCN1c1cccc2cccnc12", "values": [{"measurement": "growth", "value": "101% (inactive)"}]}, {"smiles": "c1coc(-c2c3ccc(=[N+]4CCCCC4)cc-3oc3cc(N4CCCCC4)ccc23)c1", "values": [{"measurement": "growth", "value": "-57.5% (active)"}]}, {"smiles": "C/C(=N\\NC(=O)c1ccncc1)c1ccccc1O", "values": [{"measurement": "growth", "value": "5.87% (active) and 2.85% (active)"}]}, {"smiles": "N#CC1=C(N)Oc2ccc3ccccc3c2C1c1ccccc1", "note": "(stereo not given)", "values": [{"measurement": "growth", "value": "2.02% (active)"}]}, {"smiles": "CS(=O)(=O)c1ccc(-c2cc(-c3nnc(SCC(=O)Nc4ccc(C(=O)/C=C/c5ccc(Cl)cc5)cc4)n3-c3ccccc3)c3ccccc3n2)cc1", "values": [{"measurement": "growth", "value": "98.9% (inactive)"}]}, {"smiles": "CCCCCCCCCCCCCC(=O)Oc1ccc[nH]c1=O", "values": [{"measurement": "growth", "value": "97.1% (inactive)"}]}, {"smiles": "COc1ccc(NS(=O)(=O)N2CCCCC2)cc1", "values": [{"measurement": "growth", "value": "115% (inactive)"}]}, {"smiles": "COP(=O)(OC)C(C)(C)CC(=O)CC(C#N)(C#N)C(C#N)C#N", "values": [{"measurement": "growth", "value": "103% (inactive)"}]}, {"smiles": "COc1ccc2c(CCC(c3ccccc3)c3ccccc3)c3[n+](cc2c1OC)CCc1cc2c(cc1-3)OCO2", "values": [{"measurement": "growth", "value": "-40.6% (active)"}]}, {"smiles": "CCN(CC)CCNC(=O)c1cn2ncnc(Oc3ccc(NC(=O)Nc4ccc(Cl)c(C(F)(F)F)c4)c(F)c3)c2c1C", "values": [{"measurement": "growth", "value": "-45% (active)"}]}]}
